# Measurements as given in PMC4336329 (PLoS ONE, 2015).
# Hit rate of the full screen: of about 310,000 compounds, about 14,000 (4.5%) showed an effect of 50% or more. The effect is printed as a negative number. This is one part of a sample in which strong results are shown more often than they occur.
# Biological target: human ether-à-go-go-related gene (hERG) potassium channel (human, UniProt Q12809)
# Test: primary screen, population patch clamp on CHO cells stably expressing hERG; higher = less effect of the substance
# 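Further: peak tail current of the secondary pulse compared with the same well before compound.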
# Chain of human ether-à-go-go-related gene (hERG) potassium channel (Q12809 whole entry, looked up): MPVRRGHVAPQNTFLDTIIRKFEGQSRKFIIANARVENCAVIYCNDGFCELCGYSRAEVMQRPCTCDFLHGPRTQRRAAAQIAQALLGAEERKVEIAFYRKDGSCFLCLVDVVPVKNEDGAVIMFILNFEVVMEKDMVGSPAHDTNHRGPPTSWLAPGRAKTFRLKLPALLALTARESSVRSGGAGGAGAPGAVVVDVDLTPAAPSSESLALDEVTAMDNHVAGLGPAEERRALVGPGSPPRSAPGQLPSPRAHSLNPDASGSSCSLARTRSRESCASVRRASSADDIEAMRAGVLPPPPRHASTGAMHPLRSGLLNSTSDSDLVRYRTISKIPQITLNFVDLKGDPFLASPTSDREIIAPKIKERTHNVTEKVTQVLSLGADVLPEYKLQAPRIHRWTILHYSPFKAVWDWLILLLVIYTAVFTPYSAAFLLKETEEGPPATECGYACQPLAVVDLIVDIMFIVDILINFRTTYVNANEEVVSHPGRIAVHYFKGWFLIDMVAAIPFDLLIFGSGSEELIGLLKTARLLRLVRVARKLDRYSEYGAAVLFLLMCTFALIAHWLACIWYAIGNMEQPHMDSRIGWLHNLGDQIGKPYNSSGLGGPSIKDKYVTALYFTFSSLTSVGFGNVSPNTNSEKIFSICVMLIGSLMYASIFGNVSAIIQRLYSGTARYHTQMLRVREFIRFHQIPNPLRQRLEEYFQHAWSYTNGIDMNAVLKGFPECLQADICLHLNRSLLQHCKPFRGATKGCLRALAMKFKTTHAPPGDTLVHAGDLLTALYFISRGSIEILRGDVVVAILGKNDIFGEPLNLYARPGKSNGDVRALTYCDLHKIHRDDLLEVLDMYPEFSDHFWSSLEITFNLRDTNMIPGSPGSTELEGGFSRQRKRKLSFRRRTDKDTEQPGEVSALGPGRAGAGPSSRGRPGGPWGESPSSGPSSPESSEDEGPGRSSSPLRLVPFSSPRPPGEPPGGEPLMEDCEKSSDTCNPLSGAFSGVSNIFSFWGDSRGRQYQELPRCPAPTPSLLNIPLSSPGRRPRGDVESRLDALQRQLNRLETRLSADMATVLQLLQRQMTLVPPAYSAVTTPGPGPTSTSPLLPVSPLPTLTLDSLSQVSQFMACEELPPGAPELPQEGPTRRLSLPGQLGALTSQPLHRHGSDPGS
row,SMILES,"hERG current change (%, negative = inhibition) at 10uM [%]"
1,CCN(CC)S(=O)(=O)c1cccc(-c2nnc(SCC(=O)NC)n2N)c1,8.5
2,ClCc1ncc(-c2ccc(Cl)cc2)o1,33.5
3,Cn1cc(CN2CCCC(C(=O)Nc3cccc(-n4cccn4)c3)C2)cn1 (centres unmarked),-5.79
4,O=C(Cc1ccc(Br)cc1)N1CCN(Cc2ccccc2)CC1,-30.9
5,COc1ccc(C(=O)Nc2ccc(N3CCOCC3)cc2)cc1S(=O)(=O)NC1CCCC1,13.1
6,COc1ccc(NS(=O)(=O)c2cc3c(cc2C)N(C)CCO3)cc1,-10.5
7,CCOC(=O)C(C(=O)Nc1cccc(C)c1)C1CCCCC1 (centres unmarked),-6.99
8,CC(C)C(c1nnnn1Cc1ccc(F)cc1)N1CCN(C2CCCC2)CC1 (centres unmarked),-38.2
9,Cc1cc(C(=O)CSc2nnc(-c3ccc(F)cc3)o2)c(C)n1CC1CCCO1 (centres unmarked),-7.13
10,Cc1ccc(NC(=O)c2cnn(-c3ccccc3)c2NC(=O)c2ccco2)cc1,2.02
11,Cc1cc(C)nc(NC(=O)CSc2ccccn2)n1,1.08
12,CCc1ccc(NC(=O)CC2C(=O)N(c3ccc(C)cc3)C(=O)N2CCc2ccncc2)cc1 (centres unmarked),-55.8
13,Cc1ccc(S(=O)(=O)N(CC(=O)NCC2CCCO2)Cc2ccc(F)cc2)cc1 (centres unmarked),-10.6
14,CC1CCCC(NC(=O)CCn2c(=O)oc3ccccc32)C1C (centres unmarked),-18.4
15,OC(COCc1ccccc1)CN1CCN(c2ccccc2)CC1 (centres unmarked),-45.2
16,CN(C)S(=O)(=O)c1cccc(NC(=O)c2cc3ccccc3o2)c1,-13.7
17,CCC[n+]1c2ccccc2cc2ccccc21.[I-],23.7
18,COc1ccc(C(=O)C(CCCCC(CN(C)C)C(=O)c2ccc(OC)cc2)CN(C)C)cc1.Cl (centres unmarked),-2.07
19,O=C(NC1CCCCC1)N1CCSC1=Nc1ccccc1,-5.04

row,SMILES,"hERG current change (%, negative = inhibition) at 10uM [%]"
1,c1ccc2c(-c3nnc4n3CCCCC4)cc(-c3ccncc3)nc2c1,-48.7
2,Br.CCCn1c(=N)n(CC(=O)c2ccc(Cl)cc2)c2ccccc21,-53
3,CC(=O)N(CCc1cccc(C)c1)Cc1cc2ccc(C)cc2[nH]c1=O,-19.7
4,COc1ccc(C(=O)NC(C)c2ccc(-n3ccnc3)cc2)c(OC)c1OC (centres unmarked),-53.1
5,CCCc1c(O)nc(SCC(=O)NCc2ccco2)[nH]c1=O,27
6,O=C(C1=C[C@H](c2coc3ccccc3c2=O)C[C@H](OCCCCO)O1)N1CCN(Cc2ccc3c(c2)OCO3)CC1,-64.4
7,COc1ccccc1NC(=O)/C(=C/c1ccncc1)NC(=O)c1ccccc1,-10.6
8,CCCn1nc(C(=O)NCCc2ccc(S(N)(=O)=O)cc2)c2ccccc2c1=O,-15.8
9,O=C(NC(=S)Nc1ccc2[nH]c(=O)[nH]c2c1)c1ccccc1[N+](=O)[O-],-8.83
10,CCCCc1ncc(CN2CCN(Cc3ccc(C)cc3)C(CCO)C2)[nH]1 (centres unmarked),-57.9
11,O=C(CN1CCN(Cc2ccc(Cl)cc2)CC1)N1CCc2ccccc21,-67.5
12,COc1ccc(CN2CCCC(C(=O)Nc3cccc(-n4cnnn4)c3)C2)c(C)c1C (centres unmarked),-62.7
13,O=C(CN1CCN(c2ccccc2)CC1)Nc1cccc(C(F)(F)F)c1,2
14,CCOc1ccc(NC(=O)CSc2nc3nc4c(cc3c(=O)n2CC)COC(C)(C)C4)cc1,0.831
15,Cc1ccc2c(=O)cc(C(=O)NCCc3ccc(S(N)(=O)=O)cc3)oc2c1,9.13
16,CCc1nc2c(n1O)CCc1nonc1-2,4.58
17,CCOC(=O)C1CCN(c2c(Nc3ccc(C)c(C)c3)c(=O)c2=O)CC1,-12.6
18,O=C(Nc1cc(S(=O)(=O)N2CCOCC2)ccc1N1CCCCC1)c1ccc(Cl)cc1,-1.07
19,CCOc1ccc(-c2csc3nc[nH]c(=O)c23)cc1,14.9

row,SMILES,"hERG current change (%, negative = inhibition) at 10uM [%]"
1,O=C(COc1ccc(Br)cc1Br)NC(=S)N1CCCc2ccccc21,-2.7
2,COc1ccc(CCN(C)C/C=C/c2ccccc2)cc1OC,-64.6
3,O=C(c1ccc([N+](=O)[O-])o1)N1CCN(Cc2ccccc2)CC1,2.99
4,CCN1CCN(C(=O)N(c2ccccc2)c2ccccc2)CC1,11.9
5,C=CCc1cccc(C=Nc2ccc(Br)cc2)c1O,-4.96
6,CCCCOCCCn1c(N)c(C(=O)OCCOC)c2nc3ccccc3nc21,-32.9
7,CCOc1ncccc1C(=O)Nc1cc(S(=O)(=O)N2CCCCC2)ccc1Cl,20.5
8,O=C(CN1CCCC1)N/N=C/c1ccc(-c2cccc(Cl)c2)o1,-62.2
9,COc1ccc(/C=N/NC(=S)Nc2ccccc2)cc1COc1ccc(Br)cc1,-1.6
10,CCOc1cc(Br)ccc1S(=O)(=O)N1CCC(C(N)=O)CC1,-5.26
11,O=C(CN(Cc1ccco1)S(=O)(=O)c1cccs1)Nc1ccccc1C(F)(F)F,-32.8
12,Cc1cc(C)c(CN2CCC(CO)(CCOc3ccccc3)CC2)cc1C,-65.2
13,CN1CCN(c2c(/C=N/O)c3ccccc3n2C)CC1,-51.5
14,O=C(c1ccccc1)c1ccccn1,2.58
15,CC(C(=O)N1CCc2ccccc21)N1CCN(Cc2ccc(Cl)cc2)CC1 (centres unmarked),-67
16,COc1ccc(N2CCN(C(C)C(=O)N3CCc4ccccc43)CC2)cc1 (centres unmarked),-17.7
17,COc1ccccc1OCCC(=O)OCC(=O)c1c(N)n(C)c(=O)n(C)c1=O,-10.3
18,CC1CCCC(NC(=O)c2ccc(COc3ccccc3)o2)C1C (centres unmarked),0.0111
